Compound activity deposited in PubChem BioAssay by National Center for Advancing Translational Sciences (NCATS).
This is a sample that favours compounds with a hit; in the whole collection about 2.4% have one here.
Nrf2 activator: qHTS of Nrf2 Activators; 410,000 compounds, 0.31% hits; Potency, µM (series often up to 46.1 µM), hits mostly activators; AREc32 ARE-luciferase reporter (MCF7-derived line), luminescence, 24 h; AID 624171, 2012; note: nearly all actives have a fitted effect of over 65% in size
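AREc32 cells carrying an ARE-driven firefly luciferase reporter were seeded at 1000 cells/well in OPTI-MEM with 5% FBS, then exposed to compound for 24 hr at 37 deg C. Luminescence was read with Steady-Glo after 30 min at RT.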
A549 tox: Nrf2 qHTS screen for inhibitors: counterscreen for cytotoxicity; 390,000 compounds, 0.16% hits; A549 ARE-Fluc cells, CellTiter-Fluor viability, 18-24 h; Potency, µM (top dose mostly 46 µM), most hits filed as inhibitors
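A549 ARE-Fluc cells in 5% FBS OPTI-MEM, 5000 cells/well, rested 2 h then exposed to compounds in concentration-response for 18-24 h at 37 °C. Viability by CellTiter-Fluor fluorescence (Ex 405/Em 525) after 30 min; luciferase luminescence (BugLite, 15 min, RT) read afterwards.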
Epigenetic reg: Quantitative High-Throughput Screen for Regulators of Epigenetic Control | Potency, µM (highest dose often 53.9 µM), hits mostly activators | murine LDR cells, GFP reporter derepression, 30 h | 280,000 compounds, 0.2% hits; note: nearly all actives have a fitted effect of over 60% in size
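Readout is the number of GFP-expressing murine LDR cells, counted by cytometry following washing. Cells were treated with compound for 30 h at 37 C; the stably integrated CMV-GFP locus is normally silent.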
PINK1 expr mod: A Quantitative High throughput Screen to Identify Chemical Modulators of PINK1 Expression. PINK1 immunofluorescence, high-content cytometry, 24 h. Potency, µM (top dose mostly 76.6 µM), actives largely listed as activators. 410,000 compounds, 0.2% hits. AID 624263, 2012; active = well fitted activation curve with a large enough effect; inconclusive = small, poorly fitted or top-dose-only effect; cell line not stated here; note: nearly all actives have a fitted effect of over 65% in size
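A stable cell line was treated with compounds at 5 concentrations for 24 hours, with CCCP as control. PINK1 levels and mitochondrial localization were measured by immunofluorescence with mitochondrial, cell and nuclear markers after fixation, read by laser-scanning cytometry.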
Nrf2 block: Nrf2 qHTS screen for inhibitors | A549 ARE-Fluc reporter, luciferase luminescence, 18-24 h | Potency, µM (top dose mostly 46 µM), hits mostly inhibitors | 360,000 compounds, 2.1% hits | AID 504444, 2011; note: nearly all actives have a fitted effect of over 60% in size
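In this cell-based qHTS, ARE-driven firefly luciferase in A549 cells reports Nrf2 activity; the luminescent signal after BugLite lysis is the measured value, with a prior CellTiter-Fluor read for cell health.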
A number is an active result; i = inactive; ? = inconclusive; nt = no result given; ! = not active in a repeat. Unless noted, calls come from the whole dose curve; as a rule, active = well fitted curve in the direction sought with a large enough effect; inconclusive = small, poorly fitted or top-dose-only effect, or another doubt; inactive = no such curve, though single readings can be large; an effect the other way counts as inactive or inconclusive.

SMILES	Nrf2 activator	A549 tox	Epigenetic reg	PINK1 expr mod	Nrf2 block
CC(=O)NCC(N)C(=O)c1ccc(Cl)c(Cl)c1 (stereo not drawn)	nt	nt	nt	i	nt
COc1ccc(CCNC(=O)c2ccc3c(c2)N=C(C)c2cc(C)ccc2S3)cc1OC	i	i	i	i	15µM
CCOc1ccc2nc(N=Nc3c(O)[nH]c(=O)[nH]c3=O)sc2c1	i	?	i	i	i
CCN(CC)C(=O)c1ccc(NC(=O)COc2ccc(-c3nn(C)c(=O)c4ccccc34)cc2)cc1	i	i	i	i	?
O=c1[nH]c(=S)[nH]c(O)c1N=Nc1ccc(SC(F)F)cc1	16µM	i	i	i	i
CC(Oc1ccc(Br)cc1)C(=O)N(Cc1nc(-c2ccccc2)no1)C(C)C (stereo not drawn)	i	i	i	i	?
Cc1ccc(NC(=O)COc2ccc(-c3nn(C)c(=O)c4ccccc34)cc2)c(C)c1	i	i	i	i	18µM
Cc1ccc(Cn2cccc(C(=O)Nc3ccc(C)c(Cl)c3)c2=O)cc1	i	i	i	i	nt
CC(C)[C@@]1(NC(=O)[C@@H]2C[C@@H]3c4cccc5[nH]cc(c45)C[C@H]3N(C)C2)O[C@@]2(O)[C@@H]3CCCN3C(=O)[C@H](Cc3ccccc3)N2C1=O	i	i	22.4µM!	i	i
COC(=O)C1=C(c2cccc(OCc3ccccc3)c2)C[C@@H]2CC[C@H]1N2C(=O)NCCOc1ccc(OC)cc1	i	i	nt	i	14.6µM
O=C1NCc2c1c1c3ccccc3[nH]c1c1[nH]c3ccccc3c21	nt	i	nt	i	?
COc1ccc([N+](=O)[O-])cc1CSc1ccccn1	11µM	i	i	i	i
C#CCN1CCN(c2cccc(C(F)(F)F)c2)CC1	i	i	i	i	i
COc1cc(NC(=O)c2cc3cc4ccc(C)cc4nc3o2)cc(OC)c1OC	i	i	i	i	?
O=c1[nH]c(O)c(C=NCCc2ccccc2)c(=O)[nH]1	i	i	i	i	i
COC(=O)C12C/C=C\Cc3ccccc3[C@@H]1CNC2=O (stereo partly drawn)	nt	nt	i	nt	nt
N#CC(C#N)=NNc1ccc([N+](=O)[O-])cc1	i	21µM	i	?	i
CCCNS(=O)(=O)c1ccc(OCC(=O)N2CCN(Cc3ccc4c(c3)OCO4)CC2)cc1	i	i	i	i	8.2µM
Cc1ccc(C)c(S(=O)(=O)c2nnn3c2nc(N2CCCC2)c2sccc23)c1	i	i	i	i	?
COc1ccc2c(c1)CCc1c(C(=O)Nc3c(C)nn(Cc4ccccc4C)c3C)noc1-2	i	i	i	i	18.4µM
Cc1cc(C(=O)Nc2ccc(CC(=O)O)cc2)c(C)o1	i	i	nt	i	5.2µM
c1ccc([Se]c2c(-c3ccccc3)[se]c3ccccc23)cc1	nt	nt	i	nt	nt
CCCC1(CCC)C(=O)NC(=Nc2ccccc2)NC1=O	i	i	i	i	i
COc1ccccc1C(=O)Nc1ccc2nc(SCC(=O)N3CCCc4ccccc43)sc2c1	i	i	i	i	18µM
Cc1cc(C(C#N)c2ccc(Cl)cc2)c(Cl)cc1NC(=O)c1cc(I)cc(I)c1O (stereo not drawn)	i	?	nt	14.1µM	?
SMILES	Nrf2 activator	A549 tox	Epigenetic reg	PINK1 expr mod	Nrf2 block
COC(=O)C1=C(c2ccc(Cl)c(C(F)(F)F)c2)C[C@@H]2CC[C@H]1N2C(=O)NCCOc1ccccc1Cl	i	?	nt	?	23.1µM
C[C@@H]1O[C@@H](OC2CC(O)C3(CO)C4C(CCC3(O)C2)C2(O)CCC(C3=CC(=O)OC3)C2(C)C[C@H]4O)[C@H](O)[C@H](O)[C@H]1O (stereo partly drawn)	nt	nt	i	nt	nt
COc1ccc(NC(=O)CCc2nc(C3=CCN(Cc4cccc(Cl)c4)CC3)no2)cc1OC	i	i	i	i	nt
COc1c(C)cc(Br)cc1C(=O)Nc1ccc(-c2nc3ncccc3o2)cc1	i	i	i	i	?
C[C@]12CC[C@@H](O)CC1CCC1C2CC[C@]2(C)C(=O)CC[C@@H]12 (stereo partly drawn)	nt	nt	i	nt	nt
O=c1[nH]c(=S)[nH]c(O)c1N=Nc1ccc(S(=O)(=O)N2CCc3ccccc32)cc1	8.9µM	i	i	i	i
O=C1NO[C@H]2[C@@H]1CN[C@@H]2C(=O)O	nt	nt	i	nt	nt
Nc1c(C(=O)NCc2ccco2)c2nc3ccccc3nc2n1Cc1ccc(F)cc1	18µM	i	i	i	i
COC(=O)C1=C(c2ccc(-c3ccccc3)c(F)c2)C[C@@H]2CC[C@H]1N2C(=O)NCCCOC(C)C	i	i	nt	i	16.4µM
CCCNS(=O)(=O)c1ccc(OCC(=O)N2CCN(Cc3ccc4c(c3)OCO4)CC2)c(C)c1	i	i	nt	i	12µM
COC(=O)C1=C(c2ccc(Cl)c(C(F)(F)F)c2)C[C@@H]2CC[C@H]1N2C(=O)NCCNC(C)=O	i	i	nt	i	i
CC(C)(O)C1O[C@H]2CC[C@@]3(C)[C@@](O)(CC[C@H]4Cc5c([nH]c6ccccc56)[C@@]43C)C2=CC1=O (stereo partly drawn)	nt	nt	i	nt	nt
CCOc1ccc(-c2cc(C(=O)N3CCN(S(=O)(=O)c4cc(Cl)ccc4OC)CC3)[nH]n2)cc1	i	i	i	i	?
Clc1ccc(C[n+]2c(-c3ccccc3)cc(-c3ccccc3)cc2-c2ccccc2)cc1	i	?	nt	i	21µM
CC(=O)OC(C)(C)/C=C/C(=O)C(C)(O)C1C(O)CC2(C)C3CC=C4C(CC(O)C(=O)C4(C)C)C3(C)C(=O)CC12C (stereo not drawn)	i	2.9µM	nt	i	?
ClCCN(CCCl)c1ccc(/C=C/c2ccnc3ccccc23)cc1	nt	nt	nt	i	nt
CC[C@@H]1/C=C/C=C/C[C@H](C)[C@@H](O)[C@](C)(O)C(=O)[C@H](C)[C@@H](O)[C@H](C)C(=O)[C@H](C)[C@@H](O)[C@H](C)/C=C/C(=O)O[C@H]2[C@@H](C)[C@@H](CC1)O[C@@]1(CC[C@@H](C)[C@@H](C[C@H](C)O)O1)[C@@H]2C	nt	nt	i	nt	nt
COc1ccc(NC(=O)c2c(C)nn(Cc3ccccc3Cl)c2Cl)cc1Cl	i	i	i	i	i
CCOc1ccc2nc(N=Nc3c(O)[nH]c(=S)[nH]c3=O)sc2c1	i	23µM	i	i	i
